Data: the supplement of paper PMC10849652
About 8,800 targets were measured; listed, in parts, are those with a hit and a random draw of the rest. About 0.5% of all pairs of compound and target were hits. Values without a mark were called inactive.

Assays:
Experiment in all cases: log2 fold change, soluble protein after heating vs DMSO (PISA); higher = thermal stabilisation; K562 lysate, 10 uM; active = over 0.2 and 3.5 SD of the protein, either way, in both replicates (recomputed)
vemurafenib = compound: CCCS(=O)(=O)Nc1ccc(F)c(C(=O)c2c[nH]c3ncc(-c4ccc(Cl)cc4)cc23)c1F [vemurafenib]
Outline: (§1)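 Values give the log-two fold change in thermal stability against solvent controls, from duplicates. Crude K562 extract at 1 mg/mL protein, made by dounce homogenisation in PBS pH 7.4 with 1 mM MgCl2, was treated with 10 μM compound for 30 min. After 3 min heating across 48°C-58°C, aliquots were pooled, adjusted to 0.5% NP-40 at 4°C and centrifuged at 21,000xg for 90 min. The supernatant was measured by TMTpro 16plex LC-MS/MS with channel sums equalised.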

[1] = compound: CCCS(=O)(=O)Nc1ccc(F)c(C(=O)c2c[nH]c3ncc(Cl)cc23)c1F
Outline: as §1

barasertib = compound: CCN(CCCOc1ccc2c(Nc3cc(CC(=O)Nc4cccc(F)c4)[nH]n3)ncnc2c1)CCOP(=O)(O)O [barasertib]
Outline: as §1

[2] = compound: CC[C@@H]1C(=O)N(C)c2cnc(Nc3ccc(C(=O)NC4CCN(C)CC4)cc3OC)nc2N1C1CCCC1
Outline: as §1

volasertib = compound: CC[C@@H]1C(=O)N(C)c2cnc(Nc3ccc(C(=O)N[C@H]4CC[C@H](N5CCN(CC6CC6)CC5)CC4)cc3OC)nc2N1C(C)C [volasertib]
Outline: as §1

[3] = compound: CCn1c(C(=O)N(C2CC2)C2CC2)cc2c3c(ncn3C)c(Nc3cc(C)n(C)n3)nc21
Outline: as §1

[4] = compound: CCn1cc(-c2ccnc3[nH]c(-c4cccc(CN(C)C)c4)cc23)c(-c2ccc(NC(=O)N(C)C)cc2)n1
Outline: as §1

[5] = compound: CN1CCC(CNc2ccc3ncc(-c4cccc(OC(F)(F)F)c4)n3n2)CC1
Outline: as §1

saracatinib = compound: CN1CCN(CCOc2cc(OC3CCOCC3)c3c(Nc4c(Cl)ccc5c4OCO5)ncnc3c2)CC1 [saracatinib]
Outline: as §1

sotrastaurin = compound: CN1CCN(c2nc(C3=C(c4c[nH]c5ccccc45)C(=O)NC3=O)c3ccccc3n2)CC1 [sotrastaurin]
Outline: as §1

alvocidib = compound: CN1CC[C@H](c2c(O)cc(O)c3c(=O)cc(-c4ccccc4Cl)oc23)[C@H](O)C1 [alvocidib]
Outline: as §1

Tubastatin A = compound: CN1CCc2c(c3ccccc3n2Cc2ccc(C(=O)NO)cc2)C1 [Tubastatin A]
Outline: as §1

[6] = compound: CNC(=O)C1=CC=CC=C1NC2=NC(=NC=C2Cl)NC3=C(C=C(C=C3)N4CCOCC4)OC
Outline: as §1

defactinib = compound: CNC(=O)c1ccc(Nc2ncc(C(F)(F)F)c(NCc3nccnc3N(C)S(C)(=O)=O)n2)cc1 [defactinib]
Outline: as §1

[7] = compound: CNc1nc(-c2ccc3c(N)n[nH]c3c2)cc(N2C[C@@H](C(=O)NC3CCCCC3)CC[C@H]2C)n1
Outline: as §1

encorafenib = compound: COC(=O)N[C@@H](C)CNc1nccc(-c2cn(C(C)C)nc2-c2cc(Cl)cc(NS(C)(=O)=O)c2F)n1 [encorafenib]
Outline: as §1

[8] = compound: COC(=O)[C@H](CCSC)NC(=O)C1=C(C=C(C=C1)NC[C@H](CS)N)C2=CC=CC=C2
Outline: as §1

alisertib = compound: COc1cc(Nc2ncc3c(n2)-c2ccc(Cl)cc2C(c2c(F)cccc2OC)=NC3)ccc1C(=O)O [alisertib]
Outline: as §1

[9] = compound: COc1cc2nc(-c3cc(F)ccc3O)nc(N[C@@H]3CNC[C@H]3C(C)(C)O)c2cc1OC
Outline: as §1

gefitinib = compound: COc1cc2ncnc(Nc3ccc(F)c(Cl)c3)c2cc1OCCCN1CCOCC1 [gefitinib]
Outline: as §1

UniProt Q9Y4P8, sequence (Q9Y4P8 whole entry, looked up): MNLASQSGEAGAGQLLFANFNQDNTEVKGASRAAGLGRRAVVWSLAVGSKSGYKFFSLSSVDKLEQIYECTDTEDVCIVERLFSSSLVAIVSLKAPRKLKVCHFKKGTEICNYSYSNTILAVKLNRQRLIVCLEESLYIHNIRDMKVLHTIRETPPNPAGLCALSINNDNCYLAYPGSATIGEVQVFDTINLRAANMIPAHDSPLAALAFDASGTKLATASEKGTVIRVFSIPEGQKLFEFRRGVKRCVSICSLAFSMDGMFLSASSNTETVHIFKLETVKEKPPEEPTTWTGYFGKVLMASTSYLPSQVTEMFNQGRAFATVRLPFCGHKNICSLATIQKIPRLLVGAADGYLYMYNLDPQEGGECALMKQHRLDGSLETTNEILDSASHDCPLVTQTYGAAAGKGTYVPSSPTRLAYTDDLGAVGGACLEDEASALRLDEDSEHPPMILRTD
UniProt Q5VZL5, sequence (Q5VZL5 whole entry, looked up): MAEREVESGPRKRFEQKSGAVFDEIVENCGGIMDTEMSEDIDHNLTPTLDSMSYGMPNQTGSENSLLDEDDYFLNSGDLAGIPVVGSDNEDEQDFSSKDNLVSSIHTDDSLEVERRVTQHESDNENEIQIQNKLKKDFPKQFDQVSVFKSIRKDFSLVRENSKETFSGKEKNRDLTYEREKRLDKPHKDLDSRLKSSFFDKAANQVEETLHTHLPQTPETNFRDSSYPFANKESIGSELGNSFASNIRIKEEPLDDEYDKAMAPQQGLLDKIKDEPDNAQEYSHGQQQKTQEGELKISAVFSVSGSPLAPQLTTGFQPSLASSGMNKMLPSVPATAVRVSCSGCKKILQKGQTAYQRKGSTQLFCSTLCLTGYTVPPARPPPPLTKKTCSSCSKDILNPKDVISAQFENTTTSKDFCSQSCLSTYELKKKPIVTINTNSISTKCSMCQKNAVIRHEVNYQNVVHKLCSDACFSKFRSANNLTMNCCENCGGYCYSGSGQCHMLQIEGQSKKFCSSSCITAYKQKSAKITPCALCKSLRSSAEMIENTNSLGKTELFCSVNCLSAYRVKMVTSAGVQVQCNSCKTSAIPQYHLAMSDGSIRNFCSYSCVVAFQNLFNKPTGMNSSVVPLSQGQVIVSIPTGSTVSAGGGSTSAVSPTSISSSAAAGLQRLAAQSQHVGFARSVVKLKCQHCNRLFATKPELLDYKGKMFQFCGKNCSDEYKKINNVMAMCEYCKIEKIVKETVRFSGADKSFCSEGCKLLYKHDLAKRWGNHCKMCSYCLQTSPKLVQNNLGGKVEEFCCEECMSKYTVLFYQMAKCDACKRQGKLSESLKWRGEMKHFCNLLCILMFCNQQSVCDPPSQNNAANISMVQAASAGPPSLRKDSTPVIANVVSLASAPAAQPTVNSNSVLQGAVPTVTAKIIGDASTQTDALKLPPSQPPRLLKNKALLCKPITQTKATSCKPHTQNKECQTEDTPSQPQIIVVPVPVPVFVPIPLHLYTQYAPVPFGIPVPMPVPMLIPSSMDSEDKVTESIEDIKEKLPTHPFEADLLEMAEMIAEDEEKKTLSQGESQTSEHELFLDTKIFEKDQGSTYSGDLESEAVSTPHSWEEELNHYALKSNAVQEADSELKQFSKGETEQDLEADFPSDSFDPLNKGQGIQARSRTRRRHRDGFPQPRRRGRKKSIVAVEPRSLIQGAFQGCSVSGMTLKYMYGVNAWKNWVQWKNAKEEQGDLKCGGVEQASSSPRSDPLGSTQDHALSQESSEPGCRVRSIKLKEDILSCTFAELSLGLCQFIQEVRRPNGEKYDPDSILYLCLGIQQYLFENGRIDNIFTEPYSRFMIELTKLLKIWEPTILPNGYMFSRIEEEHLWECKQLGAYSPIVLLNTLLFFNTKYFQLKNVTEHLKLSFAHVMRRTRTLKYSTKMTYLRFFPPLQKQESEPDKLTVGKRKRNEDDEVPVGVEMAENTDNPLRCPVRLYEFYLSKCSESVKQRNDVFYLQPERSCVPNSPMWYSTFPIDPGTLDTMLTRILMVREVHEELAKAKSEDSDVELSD
UniProt O75717, sequence (O75717 whole entry, looked up): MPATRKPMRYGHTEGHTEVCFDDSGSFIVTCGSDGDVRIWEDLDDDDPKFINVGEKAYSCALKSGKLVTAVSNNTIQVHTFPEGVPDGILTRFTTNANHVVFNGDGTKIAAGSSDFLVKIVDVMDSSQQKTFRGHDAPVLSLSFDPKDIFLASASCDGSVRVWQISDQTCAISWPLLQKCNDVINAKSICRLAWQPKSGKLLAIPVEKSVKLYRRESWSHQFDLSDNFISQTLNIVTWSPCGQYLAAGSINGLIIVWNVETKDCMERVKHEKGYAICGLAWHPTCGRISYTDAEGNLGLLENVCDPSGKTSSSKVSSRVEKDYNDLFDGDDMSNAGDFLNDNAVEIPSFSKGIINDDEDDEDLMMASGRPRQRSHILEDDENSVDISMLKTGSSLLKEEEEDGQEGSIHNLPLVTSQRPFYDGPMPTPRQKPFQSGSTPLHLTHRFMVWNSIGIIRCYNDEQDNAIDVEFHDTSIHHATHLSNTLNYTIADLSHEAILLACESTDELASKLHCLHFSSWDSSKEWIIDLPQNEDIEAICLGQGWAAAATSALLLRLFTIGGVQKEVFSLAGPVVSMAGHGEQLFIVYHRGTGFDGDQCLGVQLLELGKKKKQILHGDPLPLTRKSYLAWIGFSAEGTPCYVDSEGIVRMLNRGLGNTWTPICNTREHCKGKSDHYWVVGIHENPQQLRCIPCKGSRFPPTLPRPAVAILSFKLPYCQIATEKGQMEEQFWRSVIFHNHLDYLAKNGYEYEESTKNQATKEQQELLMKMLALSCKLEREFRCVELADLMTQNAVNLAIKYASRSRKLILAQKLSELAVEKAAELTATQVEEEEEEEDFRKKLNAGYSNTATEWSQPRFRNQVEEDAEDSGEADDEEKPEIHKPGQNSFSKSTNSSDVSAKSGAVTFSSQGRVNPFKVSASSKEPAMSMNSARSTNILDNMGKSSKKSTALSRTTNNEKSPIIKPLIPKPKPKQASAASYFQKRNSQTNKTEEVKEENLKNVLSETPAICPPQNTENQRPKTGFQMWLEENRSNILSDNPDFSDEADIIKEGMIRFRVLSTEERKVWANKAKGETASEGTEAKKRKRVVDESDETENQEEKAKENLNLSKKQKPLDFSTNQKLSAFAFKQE
UniProt P49754, sequence (P49754 whole entry, looked up): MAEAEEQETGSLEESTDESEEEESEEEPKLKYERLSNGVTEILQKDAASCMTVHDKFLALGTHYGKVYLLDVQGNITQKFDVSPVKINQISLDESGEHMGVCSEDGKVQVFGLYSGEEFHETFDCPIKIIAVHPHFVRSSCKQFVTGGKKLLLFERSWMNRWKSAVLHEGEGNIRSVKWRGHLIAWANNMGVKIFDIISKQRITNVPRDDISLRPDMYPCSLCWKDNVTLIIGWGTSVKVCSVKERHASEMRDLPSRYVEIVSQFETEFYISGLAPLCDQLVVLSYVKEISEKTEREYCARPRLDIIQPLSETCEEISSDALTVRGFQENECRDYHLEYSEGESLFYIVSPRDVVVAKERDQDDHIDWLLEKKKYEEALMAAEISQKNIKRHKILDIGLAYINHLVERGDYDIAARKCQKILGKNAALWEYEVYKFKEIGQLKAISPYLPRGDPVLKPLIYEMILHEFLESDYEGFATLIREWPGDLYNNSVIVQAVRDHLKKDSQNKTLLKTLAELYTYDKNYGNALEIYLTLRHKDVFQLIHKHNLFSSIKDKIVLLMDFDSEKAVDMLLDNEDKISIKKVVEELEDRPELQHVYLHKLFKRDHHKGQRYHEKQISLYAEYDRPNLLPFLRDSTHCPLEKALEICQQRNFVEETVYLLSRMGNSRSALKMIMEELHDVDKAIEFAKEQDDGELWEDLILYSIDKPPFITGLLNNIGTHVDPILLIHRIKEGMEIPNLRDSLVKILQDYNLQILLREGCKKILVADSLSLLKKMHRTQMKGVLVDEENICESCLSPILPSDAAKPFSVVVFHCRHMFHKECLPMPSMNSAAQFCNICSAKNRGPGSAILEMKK
UniProt Q8TBZ3, sequence (Q8TBZ3 whole entry, looked up): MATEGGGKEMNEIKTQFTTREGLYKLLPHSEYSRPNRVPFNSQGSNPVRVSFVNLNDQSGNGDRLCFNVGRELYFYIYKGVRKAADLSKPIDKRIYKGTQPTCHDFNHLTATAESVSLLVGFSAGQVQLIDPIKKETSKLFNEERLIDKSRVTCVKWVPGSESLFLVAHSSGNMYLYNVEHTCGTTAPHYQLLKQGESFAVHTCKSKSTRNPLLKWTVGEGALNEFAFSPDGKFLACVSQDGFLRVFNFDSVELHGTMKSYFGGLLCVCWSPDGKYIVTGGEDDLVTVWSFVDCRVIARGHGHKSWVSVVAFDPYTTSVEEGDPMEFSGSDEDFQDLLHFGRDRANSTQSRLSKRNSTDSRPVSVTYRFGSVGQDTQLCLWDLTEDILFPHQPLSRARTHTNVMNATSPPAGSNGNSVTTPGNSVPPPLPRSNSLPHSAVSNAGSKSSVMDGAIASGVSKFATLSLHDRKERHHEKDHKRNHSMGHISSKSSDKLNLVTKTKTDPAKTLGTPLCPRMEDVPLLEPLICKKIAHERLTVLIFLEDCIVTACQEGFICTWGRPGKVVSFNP
UniProt Q86U90, sequence (Q86U90 whole entry, looked up): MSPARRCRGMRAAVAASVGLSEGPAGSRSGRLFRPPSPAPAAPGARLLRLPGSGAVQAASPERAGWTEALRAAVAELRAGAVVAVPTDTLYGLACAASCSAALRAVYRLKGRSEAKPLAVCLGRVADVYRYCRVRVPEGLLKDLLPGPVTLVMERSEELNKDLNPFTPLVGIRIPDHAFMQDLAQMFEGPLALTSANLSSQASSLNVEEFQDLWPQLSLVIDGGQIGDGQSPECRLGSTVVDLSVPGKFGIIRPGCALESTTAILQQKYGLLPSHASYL
UniProt Q96NC0, sequence (Q96NC0 whole entry, looked up): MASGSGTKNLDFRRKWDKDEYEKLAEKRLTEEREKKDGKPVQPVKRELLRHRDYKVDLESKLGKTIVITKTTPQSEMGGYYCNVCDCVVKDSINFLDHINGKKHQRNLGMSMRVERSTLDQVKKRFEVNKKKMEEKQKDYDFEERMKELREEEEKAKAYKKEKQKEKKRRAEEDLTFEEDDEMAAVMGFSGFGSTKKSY

| Target | log2 fold change (vemurafenib) | log2 fold change [1] | log2 fold change (barasertib) | log2 fold change [2] | log2 fold change (volasertib) | log2 fold change [3] | log2 fold change [4] | log2 fold change [5] | log2 fold change (saracatinib) | log2 fold change (sotrastaurin) | log2 fold change (alvocidib) | log2 fold change (Tubastatin A) | log2 fold change [6] | log2 fold change (defactinib) | log2 fold change [7] | log2 fold change (encorafenib) | log2 fold change [8] | log2 fold change (alisertib) | log2 fold change [9] | log2 fold change (gefitinib) |
| --- | --- | --- | --- | --- | --- | --- | --- | --- | --- | --- | --- | --- | --- | --- | --- | --- | --- | --- | --- | --- |
| WDR20 isoform 7 (UniProt Q8TBZ3) | 0.047 | 0 | 0.087 | 0.054 | -0.039 | -0.017 | 0.039 | -0.039 | 0.065 | -0.036 | -0.041 | -0.035 | 0.02 | -0.049 | -0.13 | 0.078 | -0.114 | 0.175 | -0.002 | -0.149 |
| YTHDF3 (UniProt Q7Z739) | -0.019 | 0.002 | 0.119 | 0.058 | -0.071 | 0.168 | -0.041 | 0.01 | 0.076 | -0.083 | 0.03 | -0.108 | -0.071 | -0.05 | -0.112 | 0.097 | 0.024 | 0.043 | 0.009 | 0.013 |
| VPS41 (UniProt P49754) | -0.018 | -0.016 | 0.085 | 0.005 | -0.078 | 0.06 | 0.074 | -0.054 | 0.002 | 0.058 | 0.068 | -0.128 | 0.03 | 0.006 | -0.055 | 0.019 | -0.072 | -0.043 | 0.006 | -0.004 |
| WDR36 (UniProt Q8NI36) | 0.014 | 0.018 | 0.011 | -0.058 | -0.022 | 0.034 | 0.012 | -0.076 | -0.015 | 0.044 | 0.021 | -0.102 | 0.028 | -0.018 | -0.062 | -0.025 | 0.134 | 0.008 | 0.004 | -0.03 |
| WIPI2 (UniProt Q9Y4P8) | -0.028 | 0.012 | -0.06 | -0.073 | -0.022 | 0.002 | -0.108 | 0.09 | 0.01 | -0.002 | -0.036 | 0.005 | -0.007 | 0.036 | -0.051 | 0.029 | 0.049 | -0.033 | -0.012 | -0.027 |
| USP48 (UniProt Q86UV5) | 0.043 | 0.074 | -0.024 | 0.047 | -0.102 | -0.057 | -0.821 (active) | 0.146 | -0.021 | -0.12 | -0.193 | -0.069 | 0.123 | 0.024 | 0.054 | -0.016 | 0.018 | -0.015 | 0.09 | -0.069 |
| ZMYM2 (UniProt Q9UBW7) | 0.004 | 0.101 | -0.016 | -0.034 | -0.253 | -0.119 | 0.025 | -0.196 | 0.018 | -0.008 | 0.076 | -0.155 | 0.003 | 0.121 | -0.021 | -0.214 | -0.018 | -0.077 | 0.087 | 0.06 |
| VPS33A (UniProt Q96AX1) | -0.012 | 0.022 | 0.037 | 0.018 | -0.042 | 0.018 | -0.041 | -0.033 | -0.001 | 0.03 | -0.01 | -0.077 | 0.033 | 0.012 | -0.011 | 0.028 | -0.044 | 0.021 | -0.022 | 0.027 |
| ZC2HC1A (UniProt Q96GY0) | 0.13 | -0.032 | 0.078 | 0.086 | 0.031 | 0.035 | -0.057 | 0.117 | -0.011 | 0.016 | -0.034 | -0.044 | -0.021 | -0.155 | -0.04 | 0.03 | -0.235 (active) | -0.073 | -0.021 | 0.019 |
| YRDC (UniProt Q86U90) | 0.03 | 0.093 | 0.019 | 0.04 | -0.005 | -0.045 | -0.019 | 0.089 | -0.043 | -0.002 | 0.015 | -0.006 | 0.044 | -0.023 | 0.043 | 0.003 | -0.1 | -0.014 | -0.004 | -0.001 |
| WDHD1 (UniProt O75717) | -0.03 | 0.022 | -0.02 | -0.011 | -0.026 | -0.001 | 0.078 | -0.066 | 0.024 | 0.003 | 0.042 | -0.073 | 0.004 | -0.002 | -0.011 | -0.019 | 0.098 | -0.016 | -0.003 | 0.015 |
| ZMYM4 (UniProt Q5VZL5) | 0.008 | 0.003 | 0.126 | 0.013 | 0.041 | 0.033 | 0.013 | 0.029 | 0.023 | 0.043 | -0.071 | -0.089 | -0.015 | 0.096 | 0.188 | 0.063 | 0.016 | -0.004 | 0.004 | 0.047 |
| USP34 (UniProt Q70CQ2) | 0.006 | 0.039 | 0.048 | -0.054 | -0.052 | 0.014 | 0.027 | -0.079 | 0.026 | -0.008 | 0.035 | -0.045 | 0.009 | 0.006 | -0.014 | 0.033 | 0.09 | 0 | 0.017 | 0.013 |
| ZMYM1 (UniProt Q5SVZ6) | 0.011 | -0.017 | 0.05 | -0.033 | -0.124 | 0.017 | -0.272 (active) | 0.127 | 0.013 | 0.05 | -0.162 | -0.098 | 0.071 | -0.035 | 0.067 | 0.063 | -0.038 | -0.008 | 0.03 | 0.009 |
| XAB2 (UniProt Q9HCS7) | 0.033 | 0.075 | -0.015 | 0.065 | -0.02 | 0.05 | -0.044 | 0.017 | 0.006 | 0 | -0.003 | -0.039 | 0.012 | 0.008 | 0.014 | -0.045 | 0.2 | -0.017 | 0.025 | 0.046 |
| ZMAT2 (UniProt Q96NC0) | -0.015 | 0 | -0.041 | 0.062 | 0.039 | -0.026 | -0.034 | 0.087 | 0.017 | -0.036 | -0.001 | 0.053 | -0.012 | -0.001 | -0.037 | -0.035 | -0.014 | 0.009 | 0.001 | 0.013 |
